Experimental findings from PubChem BioAssay AID720517 (National Center for Advancing Translational Sciences (NCATS), 2013) are described below.

Results filed as inconclusive are left out. Values without a mark were called inactive. The call rests on the fitted dose curve; in most records, active means well fitted activation curve with a large enough effect; inconclusive means small, poorly fitted or top-dose-only effect; inactive means flat fitted curve, though single readings scatter.

The test in a line: qHTS for Inhibitors of Cell Surface uPA Generation: FP59 Counterscreen for Cherry-picked Compounds. Further: 0% is about no effect. Conditions: FP59 anthrax toxin cytotoxicity counterscreen, cells; series mostly up to 115 µM; activity (protection from FP59): at the top concentration.
For `Cc1ccc(NC(=O)CCCn2c(=S)[nH]c3ccsc3c2=O)cc1C`, the “activity (protection from FP59)” value was 1.08%. The same measure for `COCCn1nnnc1C(C(C)C)N1CCCC(C)C1` (centres undefined): -1.3%. For `CC1(c2cccc([N+](=O)[O-])c2)CC(C)(C)N(C(=O)c2ccccc2)c2ccccc21` (centres undefined), the “activity (protection from FP59)” value is 3.03%. To `Cc1cc(C)nc(N2N=C(C(F)(F)F)CC2=O)n1` belongs -1.28%; to `CCCOc1ccc(CC2CCC(=O)NC2=O)cc1` (centres undefined), -1.11%. The same measure for `Cc1cccc(NC(=O)c2cc3c(=O)n4ccccc4nc3s2)c1`: -1.34%. To `COc1cc(/C=N/NC(=O)c2ccncc2)ccc1O` belongs -1.39%; to `COC(=O)/C(C#N)=C/c1c(N2CCN(c3ccccc3)CC2)nc2c(C)cccn2c1=O`, 0.153%; to `CCOC(=O)C1=CC[C@@H](c2cc3ccc(OC)cc3n2C)N(S(=O)(=O)c2ccc(C)cc2)[C@H]1C(=O)OCC`, -1.37%.

`CC(C(=O)Nc1nccs1)c1ccc([N+](=O)[O-])cc1` (centres undefined): the “activity (protection from FP59)” value is -1.23%. Turning to `CC1CCCC(NC(=O)CNC(=S)N(Cc2ccccc2)Cc2cccs2)C1C` (centres undefined), the “activity (protection from FP59)” value was 7.33%. To `COc1ccc(C(=O)NCCCN2CCOCC2)cc1` belongs -1.15%.

Regarding `O=S(=O)(NCC(c1cccnc1)N1CCOCC1)c1ccccc1` (centres undefined), the “activity (protection from FP59)” value was -1.32%.

In the case of `CC1C2=C(CC(C)(C)CC2=O)NC2=C1C(=O)CC(C)(C)C2`, the “activity (protection from FP59)” value was -1.24%. Regarding `CSCC[C@H](NC(=O)[C@H](Cc1ccccc1)n1c(=O)[nH]c2ccccc2c1=O)C(=O)N1CCC[C@H]1C(=O)O`, the “activity (protection from FP59)” value is -1.3%. The same measure for `O=C(NNC(=O)c1ncc(Cl)c(Cl)c1Cl)c1ccc(F)cc1`: 0.837%. The same measure for `COc1ccc(OC)c(N2C(=O)CC(Cc3cc(C)cc(C)c3)C2=O)c1` (centres undefined): -1.31%; for `COc1cc(NC(=O)CSc2nnc3ccc(-c4ccncc4)nn23)cc(OC)c1`: -1.37%; for `NC(=O)c1cc2c3ccccc3ccn2c1-c1ccccc1`: -1.18%. To `CCOc1ccc(C(=O)NCCO)cc1` belongs -1.17%. Turning to `COCCOc1ccc(C(F)(F)F)cc1NC(=O)COC(=O)Cc1c[nH]c2ccccc12`, the “activity (protection from FP59)” value is -1.38%. The same measure for `CCCCN(C(=O)c1cnccn1)c1c(N)n(CCC)c(=O)[nH]c1=O`: -1.49%; for `CC(=O)Nc1ccc(NC(=O)CCCCCN2C(=O)c3ccccc3C2=O)cc1`: -1.56%. The same measure for `Cc1cccn2c(CNCC(C)Oc3cccnc3)c(C(=O)N3CCOCC3)nc12` (centres undefined): -1.42%; for `C=CCn1c(SCc2ccc(C(=O)NCCO)cc2)nc2ccccc2c1=O`: -1.12%; for `CCOc1ccccc1N(CC(=O)Nc1ccc(OC)cc1)S(=O)(=O)c1ccccc1`: 7.21%. With `O=C(C1CCCCN1S(=O)(=O)c1ccc(F)cc1)N1CCN(c2ccccc2F)CC1` (centres undefined), the “activity (protection from FP59)” value is -0.0276%. As to `CCn1c(SC(C)C(=O)NC2CCCC2)nc2cc(S(N)(=O)=O)ccc21` (centres undefined), the “activity (protection from FP59)” value is -1.27%. Turning to `CC(=O)Nc1c2c(nn1-c1cccc(C)c1)CSC2`, the “activity (protection from FP59)” value is -1.26%.

Consider `CCOc1cc(N2CCOCC2)c(OCC)cc1NC(=O)c1[nH]c(C)c(C(C)=O)c1C`, for which the “activity (protection from FP59)” value is -1.34%.

With `CC(C)CCN1C(=O)c2ccc(-c3nc4ccccc4c(=O)o3)cc2C1=O`, the “activity (protection from FP59)” value is -1.05%.

In the case of `CC1CCCN(S(=O)(=O)c2cccc([N+](=O)[O-])c2)C1` (centres undefined), the “activity (protection from FP59)” value was -1.5%.

With `C[C@H](CO)N1C[C@H](C)[C@@H](CN(C)C(=O)Nc2ccccc2)Oc2c(NS(=O)(=O)c3ccccc3)cccc2C1=O`, the “activity (protection from FP59)” value is -1.23%. Turning to `COc1ccc(OC)c(NC(=O)C2CC2c2ccccc2)c1` (centres undefined), the “activity (protection from FP59)” value was -1.35%.

Take `Cn1cnc([N+](=O)[O-])c1Sc1ccc(Br)cc1`: the “activity (protection from FP59)” value was -1.41%.

Consider `CCNc1nc(Nc2ccc(C)c(Cl)c2)c2cnn(C)c2n1`, for which the “activity (protection from FP59)” value was -1.25%. The same measure for `O=C(Nc1c(C(=O)O)oc2ccc(Br)cc12)c1ccccc1`: -0.512%; for `Cn1cc(SCC(=O)Nc2nccs2)c2ccccc21`: -1.34%; for `COc1ccccc1C(=O)Nc1cccc(C(=O)c2ccccc2)c1`: -0.645%.
